# Compound activity from PubChem BioAssay.
# CtBP-E1A inh = blocks the CtBP interaction with E1A. AlphaScreen GST-E1A/His-CtBP binding, 1536-well; active compounds read low. activity change, % (concentration not given with the values). AID 651724. actives 0.49% (n = 340,000); in the data active = activity change below about -65%; inconclusive = mostly about -30% to -63%
#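 AlphaScreen with 125 nM GST-E1A and 125 nM His-CtBP (5X stocks) in Tris pH 8.0, 300 mM NaCl, BSA, Tween 20, TCEP. Compounds preincubated 2 h at 37 deg C, then glutathione donor/nickel acceptor beads added for 1 h at 37 deg C in dark.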
# IL-1B inflam inh = blocks inflammasome-driven IL-1 beta release; THP-1 LPS/ATP IL-1B secretion, AlphaLISA, 16 h; active compounds read low; AID 743279; activity change, % at 57.5 µM; actives 4.7% (n = 360,000); in the data active = activity change below about -50%; inconclusive = mostly about -30% to -49%
#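 THP-1 cells pretreated 1 hr with compounds (up to 57.5 uM final), then stimulated with LPS (250 ng/mL final) plus ATP (1.25 mM final); secreted IL-1B measured by AlphaLISA after 16 hr, decreased signal indicating inhibition.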
# DT40 TDP1 no CPT = qHTS for Inhibitors of human tyrosyl-DNA phosphodiesterase 1 (TDP1): qHTS in cells in absence of CPT; DT40 Tdp1-/- hTDP1 cells, no CPT, ATP luminescence, 48 h; Potency, µM (highest dose often 46.2 µM), without a hit: at the highest dose activity change, negative = growth inhibition, most hits filed as inhibitors; actives 15% (n = 420,000); AID 686978, 2013; note: potency is the fitted concentration of half-maximal effect; nearly all actives have a fitted effect of over 55% in size
#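 Growth of hTDP1-complemented DT40 Tdp1-knockout cells is measured by ATP luminescence after at least 48 hr compound exposure at 37 °C, with DMSO substituting for the 20 nM CPT used in the parallel screen.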
# Six1-Eya2 blk = inhibitors of human Six1/Eya2 interaction | Q15475+O00167 | AlphaScreen GST-Six1/His-Eya2 binding, biochemical; active compounds read low | activity change, % (no concentration beside the values) | actives 0.56% (n = 360,000); in the data active = activity change below about -65%; inconclusive = mostly about -30% to -63%
#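 GST-Six1 + His-Eya2 (5X stock: 250/500 nM); Tris pH 8.0, 300 mM NaCl, 0.05% BSA, 0.02% Tween 20; GSH donor/Ni acceptor beads; 1 h 37 °C dark; AlphaScreen readout.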
# TDP1 inh = TDP1 (human) enzyme inhibition. Q9NUW8. recombinant TDP1, AlphaScreen DNA substrate cleavage. Potency, µM (titrated, usually from 130 µM), without a hit: at the highest dose activity change, negative = inhibition, actives largely listed as inhibitors. actives 0.28% (n = 350,000); note: potency is the fitted concentration of half-maximal effect; nearly all actives have a fitted effect of over 40% in size
# Target sequence (Q9NUW8 whole entry, looked up): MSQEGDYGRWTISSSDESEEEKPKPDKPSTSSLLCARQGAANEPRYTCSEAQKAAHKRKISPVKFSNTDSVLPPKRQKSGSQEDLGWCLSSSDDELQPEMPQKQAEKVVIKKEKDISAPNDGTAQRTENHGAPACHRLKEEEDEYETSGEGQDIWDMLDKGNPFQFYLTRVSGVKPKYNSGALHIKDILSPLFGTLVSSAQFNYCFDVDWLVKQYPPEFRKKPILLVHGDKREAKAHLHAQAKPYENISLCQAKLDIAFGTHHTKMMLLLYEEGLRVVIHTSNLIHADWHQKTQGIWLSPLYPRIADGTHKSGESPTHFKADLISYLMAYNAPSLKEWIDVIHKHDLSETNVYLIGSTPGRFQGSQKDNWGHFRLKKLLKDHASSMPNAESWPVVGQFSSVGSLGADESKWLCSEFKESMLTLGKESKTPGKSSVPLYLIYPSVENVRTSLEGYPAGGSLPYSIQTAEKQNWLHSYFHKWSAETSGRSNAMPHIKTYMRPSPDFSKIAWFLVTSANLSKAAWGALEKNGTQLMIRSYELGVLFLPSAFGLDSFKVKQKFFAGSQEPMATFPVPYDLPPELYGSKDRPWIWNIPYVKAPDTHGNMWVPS
#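 Steps: enzyme plus compound, 15 min RT; add biotin/phosphotyrosine-FITC oligonucleotide (15 nM final), react 5 min; add donor/acceptor beads (10 ug/ml final), 10 min; read AlphaScreen. Tdp1 at 1 nM final.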
# TDP1 cell CPT = DT40-hTDP1 cell growth loss with CPT; Potency, µM (top dose mostly 46.2 µM), inactives show at the highest dose activity change, negative = growth inhibition, actives largely listed as inhibitors; chicken DT40 Tdp1-/-;hTDP1 cells + 20 nM CPT, ATP luminescence, 48 h; actives 12% (n = 420,000); note: potency is the fitted concentration of half-maximal effect; nearly all actives have a fitted effect of over 55% in size
#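 Cell growth measured by CellTiter-Glo luminescence after a minimum 48 h, 37 C compound exposure with 20 nM CPT in Tdp1-knockout DT40 cells stably expressing hTDP1, seeded 400/well; qHTS titration format.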
# * marks the source's active call; other numbers are inactive results; u = inconclusive; x = no result given; ! = repeats disagree; [ ] = another dose, or the depositor's remark. An excerpt weighted towards active compounds, which were near 18% of everything screened. Unless noted, calls come from the whole dose curve; as a rule, active = well fitted curve in the direction sought with a large enough effect; inconclusive = small, poorly fitted or top-dose-only effect, or another doubt; inactive = no such curve, though single readings can be large; an effect the other way counts as inactive or inconclusive. % is set by controls: 0 for no effect and ±100 for the full control effect.
SMILES,CtBP-E1A inh,IL-1B inflam inh,DT40 TDP1 no CPT,Six1-Eya2 blk,TDP1 inh,TDP1 cell CPT
Cc1ccc(-c2csc(=Nc3ccccc3)n2Cc2ccc3c(c2)OCO3)cc1,x,x,9.2µM*,x,7%,15µM*
COc1ccc(Br)cc1S(=O)(=O)n1nc(C)cc1C,15,67,-1%,6,3%,-7%
O=C(Nc1cccc(C(F)(F)F)c1)c1cc2c(=O)c3ccccc3oc2nc1C(F)(F)F,-2,-1,29µM*,-1,2%,u
COc1cc(NC(=O)c2nc3ccccc3n(C)c2=O)cc(OC)c1OC,x,x,u,x,0%[12.3 µM],-28%
COc1ccc(CNCC(O)(c2ccc(F)cc2)c2ccc(F)cc2)cc1OC,-3,u,16µM*,-9,x,u
CCc1cccc(C)c1NC(=O)c1cc(S(=O)(=O)N2CCC3(CC2)OCCO3)ccc1F,x,x,u,x,5%,u
CCN(CC)CCNC(=O)c1ccc(NC(=O)c2ccc(Cl)c(S(=O)(=O)N3CCCCCC3)c2)cc1,-12,-104*,u,0,x,u
CC(c1ccccc1)n1cc2c(c1-c1ccccc1Br)c(=O)n(C)c(=O)n2C (centres undefined),x,x,18µM*,x,5%,16µM*
Cc1nn(Cc2c(F)c(F)c(F)c(F)c2F)c(C)c1NC(=O)c1ccc(COc2ccccc2Cl)cc1,0,6,1.5µM*,0,0%,u
CCc1ccc(C(=O)c2cn(Cc3ccc(F)cc3)c3cc(OC)c(OC)cc3c2=O)cc1,x,x,6.5µM*,x,3%,5.8µM*
COc1ccc(-c2nc3ccccn3c2CN2CCN(c3ccccc3F)CC2)cc1,-16,24,23µM*,-18,6%,u
COc1ncnc2c1ncn2CCCNCc1ccco1,-3,-18,-2%,1,x,2%
O=C(Nc1ccc(Cl)c(S(=O)(=O)N2CCCCC2)c1)c1cccnc1,0,0,u,-3,-3%,18µM*
COc1ccc(C(=O)NCC(=O)OC(C(=O)Nc2cc(C(F)(F)F)ccc2Cl)c2ccccc2)cc1OC (centres undefined),x,x,x,x,0%,x
Cc1ccccc1-c1cc2nc(-c3ccc([N+](=O)[O-])cc3)cc(=O)n2[nH]1,-5,17,-15%,6,8%,-22%
Cc1nn(CCCC(=O)NCc2ccc(F)cc2)c(=O)c2nccn12,0,2,-5%,6,x,-5%
NS(=O)(=O)c1ccc(O)c(NC(=O)c2ccc([N+](=O)[O-])o2)c1,-7,-61*,u,0,-5%,u
COc1ccc2nc(Nc3nc(CSc4nc5ccccc5[nH]4)cc(=O)[nH]3)nc(C)c2c1,10,-95*,4.1µM*,1,2%,4.6µM*
CNC(=O)c1cc(Nc2nnc(-c3ccc(O)cc3)c3ccccc23)ccc1OC,-21,-59*,u,-10,7%,16µM*!
CCc1ccc(-c2nc(CN3CCC(C(=O)NCCc4ccc(C)cc4)CC3)c(C)o2)cc1,x,x,u,x,5%,-10%
CC1CCN(S(=O)(=O)c2cn(CC(=O)N3CCN(c4cccc(C(F)(F)F)c4)CC3)cn2)CC1,-1,0,u,-1,2%,15µM*
COc1ccc(OC(=O)CSc2nnc(-c3ccc(F)cc3)o2)cc1,x,x,-27%,x,6%,-2%
O=C(Nc1cccc([N+](=O)[O-])c1)C1CC(=O)N(C2CCCCC2)C1 (centres undefined),-3,26,-26%,2,1%,5%
N#Cc1ccccc1S(=O)(=O)N1CCN(C(=O)C2COc3ccccc3O2)CC1 (centres undefined),-7,8,-5%,3,40µM*,-10%
N#Cc1nc(Nc2ccc(C(F)(F)F)cc2)nc(NC2CCCC2)n1,x,x,x,x,0%,x
SMILES,CtBP-E1A inh,IL-1B inflam inh,DT40 TDP1 no CPT,Six1-Eya2 blk,TDP1 inh,TDP1 cell CPT
CSc1nc(C)cc(Oc2ccc(=O)[nH]n2)n1,2,11,-5%,0,0%,-5%
COC(=O)c1cc(S(=O)(=O)Nc2cccc(S(N)(=O)=O)c2)oc1C,2,5,-12%,0,6%,25%
N#CC1=C(N)C(C#N)(C#N)[C@H](c2c(F)cccc2F)[C@H]2CC3(CC=C12)OCCO3,-7,40,16µM*,-14,6%,u
CCOc1ccc2[nH]c(=O)c(CN(Cc3cccs3)Cc3nnnn3C(C)(C)C)cc2c1,5,u,16µM*,-2,1%,21µM*
Cc1ccc2oc(C(=O)Nc3nc(-c4ccc(F)cc4)ns3)c(C)c2c1,x,x,-19%,x,2%,-7%
CCCCn1c(-c2cccnc2)n[nH]c1=S,1,23,5%,3,7%,-3%
O=S(=O)(Nc1cccc(-n2cnnn2)c1)c1cccc(Cl)c1,-1,22,-16%,3,3%,7%
CCc1ccc2c(c1)C(=O)C(=O)N2CCS(=O)(=O)c1ccccc1,x,26,2.6µM*,6,3%,2.9µM*
COc1ccccc1/C=N/NC(=O)NC12CC3CC(CC(C3)C1)C2,3,-20,u,7,x,-3%
O=C(c1nn2c(C(F)(F)F)cc(-c3cccs3)nc2c1Br)N1CCCc2ccccc21,-11,-14,8.2µM*,-9,1%,9.2µM*
CCn1c(C(=O)N2CCC(C(=O)NCCc3ccc(OC)cc3OC)CC2)cc2sccc21,x,x,15µM*,x,0%,21µM*
CCC(=O)N1CCC1(C)C(=O)Nc1cnc2ccccc2c1 (centres undefined),7,3,-19%,-3,x,-9%
CCc1ccc(S(=O)(=O)c2nnn3c2nc(Nc2ccc(C)c(Cl)c2)c2sccc23)cc1,x,x,-17%,x,0%,u
Cc1csc(SCC(=O)Nc2ccc(CC#N)cc2)n1,20,-21,3%,-18,x,-26%
C=CC[C@@H](Cc1ccc(F)cc1)C(=O)OC[C@H]1CCCN1C(=O)[C@H](CC=C)CC(=O)NCCO,6,9,u,-4,2%,u
COc1cc(NC(=O)c2cc(C3CC3)nc3c2c(C)nn3-c2ccc(C)cc2)cc(OC)c1,x,x,6.5µM*,x,-11%,u
CC1=C(C(=O)N(C)C)CC(CC(=O)NCCCCc2ccccc2)C(=O)N1CCC1=CCCCC1 (centres undefined),-1,-10,u,0,x,u
Cc1ccc(NC(=O)c2cnc(N3CCCC3)nc2C)cc1F,x,x,u,x,4%,-26%
COc1cc(/C(C#N)=C/c2ccccc2)c([N+](=O)[O-])cc1OC,-3,-83*,u,-14,-1%,-25%
O=C(CN(C(=O)CCC(=O)Nc1nccs1)c1cccc(F)c1)NCc1ccc2c(c1)OCO2,-10,-6,-11%,-11,-7%,-24%
CC1(C)Cc2noc(N)c2C(C)(C)N1OC(=O)c1ccco1,8,16,-2%,-2,-2%,0%
N#C/C(=C(/O)CN1CCOCC1)c1nc2ccccc2s1,-1,2,-28%,3,9%,8%
COc1cc(C)nc(Oc2ccc(OCCOc3ccccc3)nn2)n1,7,85,17%,9,0%,-1%
